The panel holds about 83,000 compounds, 20% with a hit somewhere; the sample as a whole holds those more often.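 How to read the values: 0–100, growth inhibition (40 = 60% inhibited); 0, no net growth; -100 to 0, cell death (-40 = 40% of starting cells died; -100 = all dead).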 A number with no mark means an inactive call. The source made the active and inactive calls. How the source made its calls: active means growth percent below 10; inactive means the rest.
tested on: SNB-19 CNS; assay: NCI-60 one-dose screen, 48 h (100 = growth as untreated, 0 = no growth, -100 = all killed); details: 10 µM unless noted

Compound | growth
O=C(Nc1ccc(CN2CCOCC2)c(C(F)(F)F)c1)c1nc2ccc3[nH]ncc3c2c2c1CCCC2 | 98.4%
CC(C)[C@H]1CCC2=C3CC[C@]45OC(=O)[C@@]6(CCC(C)(C)C[C@H]64)CC[C@@]5(C)[C@]3(C)CC[C@@]21C | 71.6% [100 µM]
Cc1ccc2c(c1)/C(=N\N=C/c1cn(C(C)C)c3ccccc13)C(=O)N2 | 76.5%
COc1ccc(C(=O)c2nccc3cc(OC)c(OC)cc23)cc1OC | 94.9%
Nc1cc(C(=O)O)[nH]c(=S)n1 | 97.5%
CC1(C)CC[C@]2(C(=O)O)CC[C@]3(C)C(=CC[C@@H]4[C@@]5(C)C/C(=C/c6cccnc6)[C@H](O)C(C)(C)[C@@H]5CC[C@]43C)[C@@H]2C1 | 16.6% [100 µM]
ClC1=C(Cl)C(Cl)=C(Cl)C1=Cc1ccccc1 | -16.8% (active)
CCCCC(CCCCCC(CCCC)C1NC(C)Cc2cc(OC)c(OC)cc21)C1NC(C)Cc2cc(OC)c(OC)cc21 (stereo not drawn) | -69.8% (active)
COc1ccccc1S(=O)Nc1ccccc1 (stereo not drawn) | 99.5%
Cc1cnc(N)nc1OCC(C)(C)CNC(=O)c1cccc(-c2ccc(S(=O)(=O)Nc3ccc4c(c3)N(C(=O)C3CC3)CCC4)cc2)c1 | 67.9%
C=C(C)[C@@H]1CC[C@]2(COC(=O)c3ccccc3C(=O)O)CC[C@]3(C)[C@H](CC[C@@H]4[C@@]5(C)CC[C@H](OC(=O)c6ccccc6C(=O)O)C(C)(C)[C@@H]5CC[C@]43C)[C@@H]12 | 4.01% [100 µM] (active)
Cc1cc(N2CCCCCC2)nc(N2CCN(CC(=O)Nc3ccc4c(ccn4Cc4ccccc4)c3)CC2)n1 | 67.3%
CC1(C)C(=O)/C(=C\c2cccnc2)C[C@]2(C)[C@H]3CC[C@@H]4[C@H]5[C@H](C(=O)/C=C/c6cccnc6)CC[C@]5(C(=O)O)CC[C@@]4(C)[C@]3(C)CC[C@@H]12 | -83.3% [100 µM] (active)
CCN(CC)CCSC(=O)C(O)(c1ccccc1)C1CCCC1 (stereo not drawn) | 111%
O=C(NNc1ccc(-c2ccccc2)nn1)c1ccccc1 | 95.4%
Cc1cc2c(C(C)C)c(O)c(O)c(C=NCc3ccoc3)c2c(O)c1-c1c(C)cc2c(C(C)C)c(O)c(O)c(C=NCc3ccco3)c2c1O | 19.8%
c1ccc(-c2nnc(-c3c[nH]c4ncccc34)s2)cc1 | 91.7%
Cc1ccc(-c2cc(-c3ccc(C)cc3)nc(NCCNc3ccnc4cc(Cl)ccc34)n2)cc1 | 16.8%
Cn1cc(-c2noc(C(=O)c3cn(C)c4ncccc34)n2)c2ccccc21 | 93.1%

Compound | growth
Cc1cc(NN=C(c2ccc(O)cc2)c2ccc(O)cc2)c([N+](=O)[O-])cc1[N+](=O)[O-] | 89.3%
O=C(C[n+]1ccn(CC(OCc2ccc(Cl)cc2Cl)c2ccc(Cl)cc2Cl)c1)c1ccc(F)cc1 (stereo not drawn) | -95.9% (active)
COc1cc(-c2nc(SCCC(C)C)nc(Nc3ccc(S(N)(=O)=O)cc3)c2C#N)cc(OC)c1OC | 54.3%
CC(C)=CCC[C@](C)(O)[C@H]1CC[C@]2(C)[C@@H]1CC[C@@H]1[C@@]3(C)CC[C@H](OC(=O)CCC(=O)O)C(C)(C)[C@@H]3CC[C@]12C | 24.1% [100 µM]
C=C(C)[C@@H]1CC[C@]2(C)[C@H](CC[C@@H]3[C@@H]([C@@](C)(O)CCC=C(C)C)CC[C@]32C)[C@@]1(C)CCC(=O)O | -32.8% [100 µM] (active)
O=C(CCN1CCCCC1)c1ccc2ccccc2c1 | 103%
O=C(N/N=C/c1c(Cl)cccc1Cl)c1cccc(Nc2ccnc(C(F)(F)F)c2)c1 | 85.7%
CCc1ccc(C2=C/C(=C/c3ccccc3)C(=O)N2CCc2ccc(S(N)(=O)=O)cc2)cc1 | 93.9%
COc1cc2c(cc1OCCCCCOc1ccc(-n3c(C)nc4ccccc4c3=O)cc1)N=C[C@@H]1CCCN1C2=O | 1.38% (active)
CCN(CCO)CCC(=O)c1ccc([N+](=O)[O-])cc1 | 117%
COc1c(B(O)O)cccc1-c1nc2ccc3[nH]ncc3c2c2c1CCC2 | 82.3%
Cc1ccc(-c2cc(O)c(-c3ccc(C)cc3C)cc2O)c(C)c1 | 71.9%
C=C(C)[C@@H]1CC[C@]2(c3ncc(C)o3)CC[C@]3(C)[C@H](CC[C@@H]4[C@@](C)(CCC#N)[C@H](C(=C)C)CC[C@]43C)[C@@H]12 | -95% [100 µM] (active)
Nc1nc(Nc2ccccc2)c2ncn(Cc3ccc4c(c3)OCO4)c2n1 | 54.4%
CC(=O)OC[C@]12CC[C@@H](C(=O)CBr)[C@@H]1[C@H]1CC[C@@H]3[C@@]4(C)CCCNC(C)(C)[C@@H]4CC[C@@]3(C)[C@]1(C)CC2 | -93.4% [100 µM] (active)
C[C@@H]1C[C@H]2C(=O)O[C@@H](C)[C@H](NC(=O)[C@H](Cc3cc(F)cc(F)c3)NC(=O)Nc3ccc(Cl)cc3F)C(=O)N3C[C@H](O)C[C@H]3C(=O)N3CCN(C)C[C@H]3C(=O)N[C@@H](C)C(=O)N2C1 | 20.3%
COC(=O)C(=Cc1ccccc1[N+](=O)[O-])C(=O)OC | 88.9%
CC1Cc2c(Cl)ncnc2N(C)c2ccc(Cl)cc21 (stereo not drawn) | 25.2%
CC1(C(=O)O)CCC(N)(C(=O)O)C1(C)C (stereo not drawn) | 105%

Source: PubChem BioAssay (NCI)
